Screening results from PubChem.
GC-B act: GC-B (human) receptor activation | AID 1920062 | 370,000 compounds, 0.11% hits | P20594 | HEK293-GC-B cells, CNP EC30, cGMP TR-FRET; 0% at EC30 CNP, 100% saturating CNP | activation, % at 10 µM;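 active = activation at 10 µM reaching about 35% in either raw or pattern-adjusted values, limit read from the data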
NPR1 activator: GC-A (human) enzyme activation. 370,000 compounds, 0.14% hits. HEK293 GC-A cells, cGMP TR-FRET, EC30 ANP; 0% at EC30 ANP, 100% saturating ANP. AID 1671463. P16066. activation, % at 10 µM; in the data active = activation above about 40%
Target sequence (P16066 whole entry, looked up): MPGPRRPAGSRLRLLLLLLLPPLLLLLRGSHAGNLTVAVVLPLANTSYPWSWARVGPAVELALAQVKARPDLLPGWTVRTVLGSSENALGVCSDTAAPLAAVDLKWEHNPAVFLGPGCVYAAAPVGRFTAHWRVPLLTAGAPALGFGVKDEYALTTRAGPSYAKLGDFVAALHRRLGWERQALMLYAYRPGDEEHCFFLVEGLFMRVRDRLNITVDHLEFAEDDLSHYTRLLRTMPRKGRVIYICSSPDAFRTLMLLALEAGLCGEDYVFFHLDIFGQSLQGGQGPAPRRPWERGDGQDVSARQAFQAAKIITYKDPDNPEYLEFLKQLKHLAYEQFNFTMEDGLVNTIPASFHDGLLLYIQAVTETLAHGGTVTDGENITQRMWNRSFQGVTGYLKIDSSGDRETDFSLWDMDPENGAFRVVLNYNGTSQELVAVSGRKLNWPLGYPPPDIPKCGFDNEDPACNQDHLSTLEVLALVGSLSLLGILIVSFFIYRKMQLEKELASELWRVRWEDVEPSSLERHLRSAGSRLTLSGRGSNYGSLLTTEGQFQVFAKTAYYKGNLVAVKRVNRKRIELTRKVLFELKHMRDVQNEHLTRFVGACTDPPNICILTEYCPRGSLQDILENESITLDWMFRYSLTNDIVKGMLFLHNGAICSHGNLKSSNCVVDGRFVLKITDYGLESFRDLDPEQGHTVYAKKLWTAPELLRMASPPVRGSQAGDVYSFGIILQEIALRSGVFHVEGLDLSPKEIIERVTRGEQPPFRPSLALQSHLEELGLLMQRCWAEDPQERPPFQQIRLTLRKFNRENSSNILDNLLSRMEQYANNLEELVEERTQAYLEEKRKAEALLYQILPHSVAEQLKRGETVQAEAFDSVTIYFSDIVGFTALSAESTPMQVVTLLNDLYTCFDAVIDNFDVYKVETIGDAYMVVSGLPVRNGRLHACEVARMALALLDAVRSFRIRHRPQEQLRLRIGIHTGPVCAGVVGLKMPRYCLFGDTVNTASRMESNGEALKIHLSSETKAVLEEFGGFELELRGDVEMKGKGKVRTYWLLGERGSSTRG
HSF1 activator: increases HSF-1 driven luciferase reporter signal. NIH3T3-HGL HSF-1 luciferase reporter, MG132, 8 h; 100% = twice DMSO control signal. 300,000 compounds, 1.7% hits. activation, % at 9 µM;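 active = mean replicate activation of at least 50% with a set share of replicates each reaching 50%; inconclusive = only one of those two conditions met; inactive = mean below 50% and too few replicates reaching it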;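 note: 0% = median of the neutral control wells and 100% = twice that signal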
Dyrk1A ADPGlo: Dyrk1A (rat) kinase inhibition; Q63470; ADP-Glo luminescence, NFATc1 peptide; inhibition, % at 12.5 µM; 310,000 compounds, 0.43% hits; in the data active = inhibition above about 50%;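 note: plate controls were vehicle with enzyme for no effect and no enzyme for full effect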
aDG glyco up: increases alpha dystroglycan glycosylation | Pro5-aDG cells, alpha-DG glycosylation AlphaScreen (IIH6); 0% Pro5, 100% B10-LARGE cell signal | 360,000 compounds, 0.22% hits | activation, % at 10 µM;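 active = activation of at least 8% versus controls, or a plate z-score of at least 8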;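 note: Pro5 are CHO cells carrying HIG-tagged alpha-DG that lacks glycosylation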
HSF1 inh: HSF1 inhibition; NIH3T3-HGL HSE-luciferase, MG132-induced, luminescence 8 h; active compounds read low; activity change, negative = inhibition, % at 7.5 µM (by protocol); 300,000 compounds, 0.77% hits; AID 2098;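 active = more than half of replicate wells show activity change below -50%, luminescence cut by over half; inconclusive = some wells, but at most half, below -50%; inactive = no replicate well below -50%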;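 note: luciferase reports HSF-1 transcriptional activity via heat shock element; 0% = median of DMSO wells and -100% = zero luminescence signal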
An asterisk follows results filed as active. Rows were chosen to be rich in hits. Some 2.5% of all compounds tested hit in one or more screens of this group.

`COc1ccccc1N1CCN(C(=S)Nc2ccc(F)cc2)CC1` gave GC-B act -1, NPR1 activator -3, HSF1 activator -75, Dyrk1A ADPGlo 5, aDG glyco up 0 and HSF1 inh -73*.
For Cc1ccc[n+](C(C)C(=O)Nc2ccc(C)c(C)c2)c1 (stereo unspecified) the results were GC-B act 4, NPR1 activator 9, HSF1 activator -13, Dyrk1A ADPGlo -1, aDG glyco up 0 and HSF1 inh -7.
`Cc1ccc(-c2nnc(SCc3ccccc3F)o2)cc1` gave GC-B act 5, NPR1 activator 1, HSF1 activator 58*, Dyrk1A ADPGlo -1, aDG glyco up 0 and HSF1 inh 26.
`Cc1ccc2nc(-c3ccccc3O)c(Nc3ccc4c(c3)OCCO4)n2c1` gave GC-B act 16, NPR1 activator 21, HSF1 activator 15, aDG glyco up 0 and HSF1 inh 0.
`Cc1cccc(C)c1-n1c(C)cc(/C=C2\NC(=O)NC2=O)c1C` gave GC-B act 3, NPR1 activator -5, HSF1 activator -62, Dyrk1A ADPGlo 7, aDG glyco up 0 and HSF1 inh -52*.
`CCn1cc(/C=N\NC(=O)c2ccc(F)cc2)cn1` gave GC-B act 1, NPR1 activator 2, HSF1 activator 33, Dyrk1A ADPGlo -4, aDG glyco up 0 and HSF1 inh 7.
Screening Cc1ccccc1Oc1nc2c(C)cccn2c(=O)c1/C=C(\C#N)C(=O)NC1CCS(=O)(=O)C1 (stereo unspecified) returned GC-B act 7, NPR1 activator 4, HSF1 activator 72*, Dyrk1A ADPGlo 5, aDG glyco up 0 and HSF1 inh 43.
`CC1CCCCN1C(=O)COC(=O)c1cc(Cl)c2c(c1)OCO2` (stereo unspecified) gave GC-B act -6, NPR1 activator -2 and aDG glyco up 0.
For Nc1cccc(/C=C/c2ccncc2)c1 the results were GC-B act 0, NPR1 activator -3, HSF1 activator 54*, Dyrk1A ADPGlo 1, aDG glyco up 0 and HSF1 inh 8.
O=C(CSc1nnc(-c2ccncc2)n1Cc1ccco1)N1c2ccccc2Sc2ccc(Cl)cc21 was read as GC-B act -30, NPR1 activator -30, HSF1 activator 70*, Dyrk1A ADPGlo 2, aDG glyco up 0 and HSF1 inh 63.
Screening CCCCNC(=O)C1(NC(=O)Nc2ccccc2)CCCCC1 returned GC-B act 6, NPR1 activator -3, HSF1 activator 0, Dyrk1A ADPGlo -5, aDG glyco up 0 and HSF1 inh -6.
`CCc1cc2c(=O)c(-c3cnn(-c4ccccc4)c3)c(C)oc2cc1OCC(=O)Nc1ccc(F)c(F)c1` gave GC-B act 5, NPR1 activator 7, HSF1 activator 1, Dyrk1A ADPGlo -3, aDG glyco up 0 and HSF1 inh -3.
CCN(CC(=O)Nc1ccc(NC(C)=O)cc1)C(=O)c1cc([N+](=O)[O-])ccc1Sc1ccc(Cl)cc1 was read as GC-B act 6, NPR1 activator 0, Dyrk1A ADPGlo 7 and aDG glyco up 0.
O=c1c(-c2cnn(-c3ccccc3)c2)coc2cc(O)ccc12 was read as HSF1 activator 94*, Dyrk1A ADPGlo 20, aDG glyco up 0 and HSF1 inh 73.
`Cn1cnc([N+](=O)[O-])c1S(=O)(=O)c1ccc(Cl)cc1` gave GC-B act 22, NPR1 activator 3, HSF1 activator 150*, Dyrk1A ADPGlo 0, aDG glyco up -1 and HSF1 inh 127.
CCOC(=O)c1c(C)[nH]c(C(=O)OC(C)C(=O)NC2(C#N)CCCCC2)c1C (stereo unspecified) was read as GC-B act 0, NPR1 activator -1 and aDG glyco up 0.
Screening Cc1cc(C)nc(NC(=O)c2ccc(C)c([N+](=O)[O-])c2)n1 returned GC-B act -3, NPR1 activator 1, HSF1 activator -81, Dyrk1A ADPGlo 15, aDG glyco up 0 and HSF1 inh -72*.
For COc1ccc(C(c2nnnn2CCc2ccccc2)N2CCN(C3CCCC3)CC2)cc1 (stereo unspecified) the results were GC-B act -2, NPR1 activator -5, HSF1 activator -13, Dyrk1A ADPGlo 29, aDG glyco up 0 and HSF1 inh -4.
For Cc1ccc(OCCNC(=O)CNC(=O)c2ccccc2Cl)cc1 the results were GC-B act 1, NPR1 activator -2, Dyrk1A ADPGlo -2 and aDG glyco up 0.
CC(=O)Nc1ccc(NC2=CC(=O)c3ccccc3C2=O)cc1 was read as GC-B act -19, NPR1 activator -11, HSF1 activator 77*, Dyrk1A ADPGlo -6, aDG glyco up 2 and HSF1 inh 32.
For Cc1ccccc1N=Nc1c(O)[nH]c2ccccc12 the results were GC-B act 0, NPR1 activator -4, HSF1 activator 8, aDG glyco up 0 and HSF1 inh 7.
`C/C(CC1(O)C(=O)Nc2ccccc21)=N\O` (stereo unspecified) gave GC-B act -7, NPR1 activator 6, HSF1 activator 0, Dyrk1A ADPGlo -2, aDG glyco up 0 and HSF1 inh -1.
`C[C@H](NC(=O)c1ccccc1Cl)C(=O)NCCc1ccc(S(N)(=O)=O)cc1` gave GC-B act -2, NPR1 activator -1, HSF1 activator 56*, Dyrk1A ADPGlo -9, aDG glyco up 0 and HSF1 inh 7.
For Cc1ccc(C(=O)/C=C/c2c[nH]c3ccccc23)cc1 the results were GC-B act -9, NPR1 activator 5, HSF1 activator 40, aDG glyco up 0 and HSF1 inh 14.
For O=C(/C=C/c1cccc([N+](=O)[O-])c1)OCC(=O)N1CCN(C(=O)c2ccco2)CC1 the results were GC-B act -2, NPR1 activator 5 and aDG glyco up 0.
Screening Cc1ccc2[nH]c(=O)c(CN(CCCO)C(C)c3nnnn3Cc3ccco3)cc2c1 (stereo unspecified) returned GC-B act 4, NPR1 activator -4, HSF1 activator 4, Dyrk1A ADPGlo 1, aDG glyco up 0 and HSF1 inh -5.
`COc1ccc(/C=N/NC(=O)C2C3CCCCC32C)cc1OC` (stereo unspecified) gave GC-B act -5, NPR1 activator 6, HSF1 activator 4, Dyrk1A ADPGlo 3, aDG glyco up 1 and HSF1 inh -2.
